ChEMBL document CHEMBL3988442, “University of Dundee, Small-Polar-MMV Screening Library” (2021)
Hit rate of the full screen: of about 48,000 compounds, about 13,000 (27%) showed an effect of 50% or more. Some of the results follow.

System: Wolbachia pipientis
Experiment: Anti-Wolbachia Cell-Based Screen
Type: functional
Parameters: scale not given: in the data most compounds retested in dose-response had high values
Settings: 5 µM

| Compound | Percent Effect |
| --- | --- |
| CCc1cnc(N)nc1N(C)CCc1cnn(C)c1 | 112.4% |
| CCCc1cc(N2CCCC2Cn2nc(C)cc2C)n2ncnc2n1 (stereo unspecified) | -3.923% |
| CC(=O)Nc1ccc(Oc2ccc(CN3CCCC3)cc2F)cc1 | 96.27% |
| Cc1n[nH]c(C2CN(C(=O)Cn3ccccc3=O)CCO2)n1 (stereo unspecified) | -1.768% |
| CCc1nc(CC)n(CC(=O)NCc2cccc(C)c2)n1 | 86.53% |
| O=C(CCCOCc1ccccc1)N1CCCC1c1ccccn1 (stereo unspecified) | -5.136% |
| Cc1nn(C)c(C)c1C1CCCN1Cc1nc(C2CC2)no1 (stereo unspecified) | -2.837% |
| Cc1ccsc1CN(C)Cc1ncccc1C(=O)O | 8.285% |
| O=C1N[C@@H]2CCN(C(=O)C3CCCC3)[C@@H]2C(=O)N1c1ccc(F)cc1 | -1.999% |
| O=C(NCC1CC1)C1CCC2(CCN(C(=O)c3cnccn3)CC2)O1 (stereo unspecified) | 100.2% |
| CS(=O)(=O)NCCC(=O)NC1CCc2nccn2C1 (stereo unspecified) | -6.555% |
| O=c1[nH][nH]cc1-c1ccnc(NCCN2CCCC2)n1 | -6.447% |
| CCn1ccnc1CN1CCN(CC(O)c2ccccc2)CC1 (stereo unspecified) | -0.4709% |
| CC(C)Oc1cccc(CC(=O)N(CC(N)=O)C2CCCC2)c1 | -6.842% |
| CCN1CC2(CCNCC2)COc2ccccc2S1(=O)=O.O=C(O)C(F)(F)F | 12.77% |
| CCN(CC)CCn1cc(NC(=O)CNc2ccccc2OC)cn1 | 1.772% |

| Compound | Percent Effect |
| --- | --- |
| Cc1cnc(N2CCc3ncnc(N4CCN(C)CC4)c3CC2)nc1.O=C(O)C(F)(F)F | -5.23% |
| CC(C)NC(=O)c1nc(Cn2c(C(F)F)nc3ccccc32)no1 | 117.9% |
| Cc1nc(C2CCCN2C(=O)Cn2cncn2)no1 (stereo unspecified) | 83.95% |
| CCN(CC)C(=O)[C@@H]1C[C@@H](n2cc(-c3cccc(OC)c3)nn2)CN1 | -2.078% |
| Cn1cccc1C(=O)N1C[C@@H]2C[C@@H](c3nnc(C4CC4)o3)O[C@@H]2C1 | 104.3% |
| Cc1nc2c(C(=O)O)cccc2n1-c1ccc(C(=O)N2CCCC2)o1 | -15.07% |
| O=C(c1ccccn1)N1C[C@@H]2CC[C@H](C1)N(C(=O)Cc1cccs1)C2 | -18.37% |
| Cc1nc(CN2C(=O)CCC23CCN(c2ncccc2C)CC3)cs1 | 91.84% |
| COCCN1CCN(Cc2ccc(F)c(C)c2)[C@H]2CS(=O)(=O)C[C@H]21 | -0.5112% |
| CCN(CC)CCn1ccnc1-c1[nH]cnc1C | 9.707% |
| CN(Cc1c(F)cccc1Cl)C(=O)c1cnn(CCN2CCOCC2)c1 | -8.866% |
| CCC(=O)N1CCC(c2nnc(Cn3cncn3)n2C2CC2)CC1 | -3.377% |
| Cc1cc(Nc2cnccn2)cc(C2CCCNC2)n1 (stereo unspecified) | 90.08% |
| CC1(C)OCC2(CO1)CN(C(=O)c1ccccc1Br)C2 | -7.61% |
| O=C(O)c1cccc(N2CCC(Oc3cccc(F)c3)CC2)n1 | 3.827% |
